Reference: PubChem BioAssay (NCATS)
Unmarked numbers belong to inactive results. The source made the active and inactive calls. The call rests on the fitted dose curve; in most records, active means well fitted activation curve with a large enough effect; inconclusive means small, poorly fitted or top-dose-only effect; inactive means no such curve, though single readings can be large or run the other way.

Target: Cytochrome P450 3A4 (Homo sapiens) (UniProt P08684)
Test: qHTS Assay for Activators of Cytochrome P450 3A4 (AID 885); further: nearly all actives have a fitted effect of over 65% in size
Conditions: recombinant CYP3A4, Luciferin-PPXE luminescence, 60 min; series mostly up to 57.1 µM; activity change, positive = activation: at the top concentration
In short: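 Using 20nM recombinant human CYP3A4 in potassium phosphate (200mM), substrate Luciferin-PPXE at 25uM, luminescent luciferin detection followed a 60-min RT NADPH reaction; data scaled to 57 uM ketoconazole.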

Sequence of Cytochrome P450 3A4 (Homo sapiens) (P08684 whole entry, looked up): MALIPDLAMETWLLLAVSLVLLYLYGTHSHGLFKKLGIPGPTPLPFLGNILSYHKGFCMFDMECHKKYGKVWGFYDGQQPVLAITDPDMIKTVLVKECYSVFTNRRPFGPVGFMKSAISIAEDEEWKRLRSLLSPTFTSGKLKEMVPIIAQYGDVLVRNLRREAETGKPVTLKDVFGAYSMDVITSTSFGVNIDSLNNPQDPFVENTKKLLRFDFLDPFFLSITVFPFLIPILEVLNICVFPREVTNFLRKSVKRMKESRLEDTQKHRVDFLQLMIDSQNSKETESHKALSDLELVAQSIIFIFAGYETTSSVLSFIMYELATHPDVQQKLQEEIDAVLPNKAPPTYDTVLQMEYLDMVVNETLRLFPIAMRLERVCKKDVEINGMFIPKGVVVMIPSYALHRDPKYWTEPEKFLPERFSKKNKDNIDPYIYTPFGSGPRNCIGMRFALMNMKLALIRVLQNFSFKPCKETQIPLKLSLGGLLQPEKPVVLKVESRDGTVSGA

SMILES	activity change, positive = activation	outcome
CCS(=O)(=O)Nc1cccc(C(=C2CCCCC2)c2cnc[nH]2)c1	-83.6%	
Nc1ccc(CCN2CCN(c3cccc(C(F)(F)F)c3)CC2)cc1	-72.3%	
C=CCC1(C(C)CCC)C(=O)N=C(S)NC1=O (centres undefined)	-66.2%	
CCC(=O)O[C@@](Cc1ccccc1)(c1ccccc1)[C@@H](C)CN(C)C	-82.5% [at 25.6 µM]	
COc1ccc2c(c1)/C(=C/c1cnc[nH]1)C(=O)N2	-90.4%	
C[C@H]1CCC[C@H](O)CCCCCc2cc(O)cc(O)c2C(=O)O1	-95.5%	
C[N+]1(C)[C@@H]2CC[C@H]1CC(OC(=O)c1c[nH]c3ccccc13)C2 (some centres undefined)	-74.5%	
c1ccc2c(c1)[I+]c1ccccc1-2		inactive
O=S1(=O)N(CCN2CC=C(c3c[nH]c4cc(F)ccc34)CC2)c2cccc3c2N1CCC3	-63.3%	
CC(C)(C)c1cc(C=C(C#N)C#N)cc(C(C)(C)C)c1O	-77.2%	
O=c1c2ccccc2[se]n1-c1ccccc1		inactive
Cc1c2ccncc2c(C)c2c1[nH]c1ccccc12		inactive
NNC(=O)c1ccc(O)cc1	-99.5%	
COc1ccc2c(c1)c(CCN1CCOCC1)c(C)n2C(=O)c1cccc(Cl)c1Cl	-73.6%	
